Results taken from PubChem BioAssay (NCATS).
Records with an inconclusive call do not appear. Activity calls are given as the source filed them. Calls follow the shape of the dose curve; as a rule, active = well fitted curve in the direction sought with a large enough effect; inconclusive = small, poorly fitted or top-dose-only effect, or another doubt; inactive = no such curve, though single readings can be large; an effect the other way counts as inactive or inconclusive.

Experiments:
[1] = Cytometric Cell-Based qHTS for Inhibitors of the mTORC1 Signaling Pathway in MEF (Tsc2-/-, p53-/-) Cells (AID 2660); conditions: mTORC1 pathway cytometry; series mostly up to 38.3 µM;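 also: percent of cells above a phospho-rpS6 to PI ratio cutoff in each well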
Method in brief: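 Tsc2-/-, p53-/- MEFs (empty vector) exposed to compound 24 h at 37 C, fixed, stained with Alexa-488 anti-phospho-rpS6 Ser235/236 and propidium iodide. Acumen laser scanning; phospho-S6/PI ratio thresholded against 7.5 nM rapamycin, reported as % positive cells.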

[2] = High Content Imaging Cell-Based qHTS for Inhibitors of the mTORC1 Signaling Pathway in MEF (Tsc2-/-, p53-/-) Cells (AID 2666); conditions: series mostly up to 38.3 µM;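 also: percent of cells scored positive for phospho-rpS6 Ser235/236 immunostaining by imaging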
Method in brief: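 Read-out: % positive cells per well, with thresholds from highest- and lowest-signal wells, based on phospho-rpS6 (Ser235/236) intensity normalized to Hoechst nuclear stain. Cells: Tsc2-/-, p53-/- MEFs carrying empty vector; compound 24 hrs, 37 degree Celsius.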

[3] = High Content Imaging Cell-Based qHTS for Inhibitors of the mTORC1 Signaling Pathway in MEF Cells (AID 2667); conditions: series mostly up to 38.3 µM;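 also: Tsc2-/- p53-/- MEFs stably re-expressing wild-type Tsc2 exposed 24 h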
Method in brief: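 MEF (Tsc2-/-, p53-/-, WT Tsc2 re-expressed); cpd 24 h, 37 °C; PFA fix; Alexa-488 anti-p-rpS6 Ser235/236, PI, Hoechst; IN Cell imaging; Hoechst/Alexa-488 intensity ratio; % active cells, thresholds set from rapamycin and DMSO wells.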

[4] = Cytometry Cell-Based qHTS for Inhibitors of the mTORC1 Signaling Pathway in MEF cells (AID 2668); conditions: mTORC1 pathway readout; series mostly up to 38.3 µM;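 also: Tsc2-/- p53-/- mouse embryonic fibroblasts stably re-expressing wild-type Tsc2; percent cells positive for phospho-rpS6 Ser235/236 relative to propidium iodide stain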
Method in brief: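 Read-out: phospho-rpS6 Ser235/236 immunofluorescence normalized to propidium iodide intensity, scored as % active cells against a rapamycin (7.5 nM) threshold. Cells: Tsc2-/-, p53-/- MEFs stably expressing WT Tsc2, compound-treated 24 hrs at 37 degree Celsius.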

Measured: Potency

O=[N+]([O-])c1ccc(CSc2ncnc3c2ncn3[C@@H]2O[C@H](CO)[C@@H](O)[C@H]2O)cc1
inactive: all assays above

CCNC(=O)[C@H]1O[C@@H](n2cnc3c(N)nc(NCCc4ccc(CCC(=O)O)cc4)nc32)[C@H](O)[C@@H]1O
inactive: all assays above

Nc1ncnc2c1ncn2[C@@H]1O[C@H](COP(=O)(O)CP(=O)(O)OP(=O)(O)O)[C@@H](O)[C@H]1O
inactive: all assays above

CN1C2CC(OC(=O)[C@H](CO)c3ccccc3)CC1C1OC12 (some centres not stated)
inactive: all assays above

N#C/C(=C\c1ccc(-c2cc(Cl)ccc2Cl)o1)C(=O)Nc1cccc2ncccc12
inactive: [2] | [3]

OCC1O[C@H]([S-])[C@H](O)[C@@H](O)[C@@H]1O.[Au+] (some centres not stated)
inactive: all assays above

N=c1ccn2c(n1)O[C@H]1[C@H](O)[C@@H](CO)O[C@H]12
inactive: [2] | [3]

Cn1ncc(S(=O)(=O)Cc2ccccc2)c(Br)c1=O
inactive: [2]

C=C[C@H]1CN2CC[C@@H]1C[C@@H]2[C@@H](O)c1ccnc2ccc(OC)cc12
inactive: all assays above

CO/S(=N\S(=O)(=O)c1ccc(Cl)cc1)c1ccc([N+](=O)[O-])cc1 (configuration not stated)
inactive: all assays above

NC(=S)c1ccc[n+]([C@@H]2O[C@@H](COP(=O)([O-])OP(=O)(O)OC[C@H]3O[C@@H](n4cnc5c(N)ncnc54)[C@H](OP(=O)(O)O)[C@@H]3O)C(O)C2O)c1 (some centres not stated)
inactive: all assays above
